Results published in PubChem BioAssay (EPA / NIEHS).
Results filed as inconclusive are left out. The source made the active and inactive calls. Rule for the calls, unless noted: active = hit-call score of the fitted dose curve at least 0.9, where 1 is the maximum; inconclusive = response in the unintended direction; inactive = score below 0.9.

Key:
[1] = TOX21_p53_BLA_p2_viability: Viability Assessment in the Tox21 HCT-116 p53 Agonism Beta-lactamase Assay, Phase 2 (AID 2283591);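 note: actives lower the ATP signal meaning cytotoxicity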
In short: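 Cytotoxicity readout: CellTiter-Glo ATP luminescence, 30 min at room temperature, after the beta-lactamase read. Cells were HCT116 exposed 16 h at 37C to compounds pin-transferred at 217-fold dilution from DMSO stocks.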

[2] = molecular target: Cellular tumor antigen p53 (Homo sapiens) (UniProt P04637); test: TOX21_p53_BLA_p2_ratio: Tox21 HCT-116 p53 Agonism Beta-lactamase Assay, Ratio, Phase 2 (AID 2283592)
Chain of Cellular tumor antigen p53 (Homo sapiens) (P04637 whole entry, looked up): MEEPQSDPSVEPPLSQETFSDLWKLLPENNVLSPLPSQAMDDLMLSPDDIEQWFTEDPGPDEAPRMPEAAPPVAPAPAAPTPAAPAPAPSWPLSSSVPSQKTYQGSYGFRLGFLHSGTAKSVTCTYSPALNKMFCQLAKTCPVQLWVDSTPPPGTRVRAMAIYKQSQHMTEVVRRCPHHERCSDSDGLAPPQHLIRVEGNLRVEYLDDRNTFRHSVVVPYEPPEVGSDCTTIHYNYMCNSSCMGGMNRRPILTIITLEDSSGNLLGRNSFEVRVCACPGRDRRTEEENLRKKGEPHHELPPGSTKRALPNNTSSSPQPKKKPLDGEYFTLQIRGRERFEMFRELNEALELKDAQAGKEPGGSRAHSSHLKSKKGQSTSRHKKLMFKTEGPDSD
In short: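 First, HCT116 reporter cells settle for 5 h at 37C. Next, DMSO compound solutions are pinned in (217-fold dilution) and left 16 h. Finally, CCF4-AM substrate is loaded 2 h at room temperature and the 460/530 nm ratio read.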

[3] = TOX21_p53_BLA_p3_viability: Viability Assessment in the Tox21 HCT-116 p53 Agonism Beta-lactamase Assay, Phase 3 (AID 2283593);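 note: cells exposed to compound for 16 h before reading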
In short: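 Cellular ATP was quantified by CellTiter-Glo luminescence, read after 30 min at room temperature. Beforehand, HCT116 cells (4000/well) received compound 5 h post-seeding, 217-fold diluted from DMSO, then incubated 16 h at 37C.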

[4] = molecular target: Cellular tumor antigen p53 (Homo sapiens) (UniProt P04637); test: TOX21_p53_BLA_p3_ratio: Tox21 HCT-116 p53 Agonism Beta-lactamase Assay, Ratio, Phase 3 (AID 2283596)
In short: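 Cells were seeded at 4000/well, rested 5 h at 37C, then dosed with DMSO compound solutions (217-fold dilution) for 16 h. CCF4-AM substrate was loaded for 2 h at room temperature, and the 460/530 nm emission ratio was fitted for gain of signal versus DMSO.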

[5] = TOX21_p53_BLA_p4_viability: Viability Assessment in the Tox21 HCT-116 p53 Agonism Beta-lactamase Assay, Phase 4 (AID 2283597);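 note: hits lower the luminescence signal meaning cytotoxicity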
In short: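 4000 HCT116 cells per well; 5 h attachment; compounds from DMSO, 217-fold dilution; 16 h at 37C. Then CCF4-AM, 2 h RT, followed by CellTiter-Glo, 30 min RT, luminescence. Decrease = cytotoxicity.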

[6] = molecular target: Cellular tumor antigen p53 (Homo sapiens) (UniProt P04637); test: TOX21_p53_BLA_p5_ratio: Tox21 HCT-116 p53 Agonism Beta-lactamase Assay, Ratio, Phase 5 (AID 2283599)
In short: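 Beta-lactamase reporter ratio (blue 460 nm over green 530 nm, 405 nm excitation) after 2 h CCF4-AM loading, in HCT-116 cells exposed 16 h at 37 C to compounds pinned at 217-fold dilution. Increases relative to DMSO baseline scored.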

[7] = TOX21_p53_BLA_p5_viability: Viability Assessment in the Tox21 HCT-116 p53 Agonism Beta-lactamase Assay, Phase 5 (AID 2283600)
In short: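 Decreased CellTiter-Glo luminescence denotes lost viability. Exposure: 16 h at 37C, 5% CO2, with compounds from DMSO stocks diluted 217-fold in wells of 4000 cells.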

[8] = molecular target: Cellular tumor antigen p53 (Homo sapiens) (UniProt P04637); test: TOX21_p53_BLA_p4_ratio: Tox21 HCT-116 p53 Agonism Beta-lactamase Assay, Ratio, Phase 4 (AID 2283601)
In short: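 Signal is the blue/green (460nm/530nm) ratio of cleaved versus uncleaved CCF4-AM substrate, read after 2 h substrate loading. Cells were HCT116 carrying the p53-responsive beta-lactamase reporter, dosed 16 h at 37C, 5% CO2; CellTiter-Glo measured in parallel.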

[9] = STM_H9_OrnCyssISnorm_ratio: Stemina devTOX quickPredict H9 human embryonic stem cell (hESC)-based Assay for Ornithine (ORN):Cystine (CYSS) Ratio (AID 2283714)
In short: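 Ratio of internal-standard-normalized ornithine to cystine, measured by UPLC-HRMS in spent media from the last 24 h. H9 cells kept pluripotent, dosed 72 h with daily media and compound renewal; DMSO 0.1% serves as baseline.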

[10] = STM_H9_NormalizedViability: Cytotoxicity Assessment at 120 hours in the Stemina devTOX quickPredict H9 human embryonic stem cell (hESC)-based Assay (AID 2283784)
In short: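 Viability endpoint: background-corrected CellTiter-Fluor RFU expressed relative to the 0.1% DMSO mean on each plate. Undifferentiated H9 cells were treated with daily re-dosing and media change, and loss of signal was fitted.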

[11] = CCTE_Harrill_HTTr_Viability_MCF7: CCTE's 6-hour Cell Viability Assessment for the High-Throughput Transcriptomics (HTTr) Platform, in MCF-7 cells cultured in DMEM + 10% fetal bovine serum, Harrill Lab (AID 2284010; active = hit-call score of the fitted dose curve at least 0.9, where 1 is the maximum; inactive = score below 0.9)
In short: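 Propidium iodide exclusion, imaged by high-content analysis, gauged viability after a six-hour exposure across eight concentrations. Cells were MCF-7 grown in DMEM with 10% fetal bovine serum; fits run in both directions against DMSO.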

[12] = CCTE_Harrill_HTTr_Apoptosis_MCF7: CCTE's 6-hour Apoptosis Assessment for the High-Throughput Transcriptomics (HTTr) Platform, in MCF-7 cells cultured in DMEM + 10% fetal bovine serum, Harrill Lab (AID 2284011; active = hit-call score of the fitted dose curve at least 0.9, where 1 is the maximum; inactive = score below 0.9)
In short: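 MCF-7 cells in DMEM + 10% FBS exposed 6 h to chemicals over an eight-point dilution series. Caspase-3/7 activation imaged by high-content CellEvent Green staining; fitted bidirectionally versus DMSO.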

[13] = CCTE_Harrill_HTTr_CellCount_MCF7: CCTE's Cell Proliferation Assessment for the High-Throughput Transcriptomics (HTTr) Platform, Harrill Lab (AID 2284012);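 note: cells exposed to compound for six hours; intended direction is loss of nuclei count meaning fewer cells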
In short: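 Cell count from high-content imaging of Hoechst-labeled nuclei serves as viability/growth readout. Chemicals were applied to MCF-7 cells in eight concentrations for six hours, with fitting in both directions relative to DMSO.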

Measured: AC50

CC(O)CN1CCN(CC(=O)[O-])CCN(CC(=O)[O-])CCN(CC(=O)[O-])CC1.[Gd+3] (stereo not drawn)
not listed: [9] | [10] | [11] | [12] | [13]
inactive: all other assays above

CC(C)N(C(=O)SCC(Cl)=CCl)C(C)C
inactive: [1] | [2] | [3] | [4] | [5] | [6] | [7]

[Cl][Hg][c]1ccccc1
active: [1] 0.576 µM | [2] 0.553 µM | [3] 2.88 µM | [4] 8.93 µM | [5] 0.624 µM | [6] 10.9 µM | [7] 2.95 µM | [8] 0.672 µM

c1ccc2c(c1)[nH]c1cnccc12
inactive: [1] | [2] | [3] | [5] | [6] | [7] | [8]
active: [4] 46.1 µM

CN1C[C@@H](NS(=O)(=O)N(C)C)C[C@@H]2c3cccc4c3c(cn4C)C[C@H]21
not listed: [9] | [10] | [11] | [12] | [13]
inactive: all other assays above

COc1ccc(Cc2nccc3cc(OC)c(OC)cc23)cc1OC
not listed: [9] | [10] | [11] | [12] | [13]
inactive: all other assays above

Oc1ccc(Cl)c(Cl)c1Cl
not listed: [9] | [10] | [11] | [12] | [13]
inactive: all other assays above

CCC(C)(S(=O)(=O)CC)S(=O)(=O)CC
not listed: [9] | [10] | [11] | [12] | [13]
inactive: all other assays above

C[C@@H](Cc1ccccc1)NCCC(c1ccccc1)c1ccccc1
inactive: [1] | [2] | [3] | [4] | [6] | [7] | [8]
active: [5] 12.5 µM

Cc1ccccc1
not listed: [9] | [10] | [11] | [12] | [13]
inactive: all other assays above

CC(C)CON=O
not listed: [9] | [10] | [11] | [12] | [13]
inactive: all other assays above

CC[C@H](OC(C)=O)C(C[C@H](C)NC)(c1ccccc1)c1ccccc1
active: [5] 51.1 µM
inactive: [1] | [2] | [3] | [4] | [6] | [7] | [8]

O=C(O)/C=C\C(=O)O
not listed: [9] | [10] | [11] | [12] | [13]
inactive: all other assays above

O=C(O)C(Cl)Br (stereo not drawn)
not listed: [9] | [10] | [11] | [12] | [13]
inactive: all other assays above

ClC(Br)Br
not listed: [9] | [10] | [11] | [12] | [13]
inactive: all other assays above

O=CC=Cc1ccccc1
active: [9] 83.9 µM | [10] 93.6 µM
inactive: all other assays above

O=c1ccc2cc(O[C@@H]3O[C@H](CO)[C@@H](O)[C@H](O)[C@H]3O)c(O)cc2o1
active: [2] 10.3 µM | [4] 12 µM | [6] 10.3 µM | [8] 10.9 µM
inactive: [1] | [3] | [5] | [7]

OC(O)C(Cl)(Cl)Cl
not listed: [9] | [10] | [11] | [12] | [13]
inactive: all other assays above

NCC(O)c1cccc(O)c1 (stereo not drawn)
not listed: [9] | [10] | [11] | [12] | [13]
inactive: all other assays above

BrC(Br)C(Br)(Br)Br
not listed: [9] | [10] | [11] | [12] | [13]
inactive: all other assays above

CCCC(=O)OC(C(Cl)(Cl)Cl)P(=O)(OC)OC (stereo not drawn)
not listed: [9] | [10] | [11] | [12] | [13]
inactive: all other assays above

NCC(O)c1ccc(O)cc1 (stereo not drawn)
not listed: [9] | [10] | [11] | [12] | [13]
inactive: all other assays above

O=[N+]([O-])c1cc(I)c(O)c(I)c1
active: [1] 7.77 µM | [2] 17.7 µM | [3] 5.69 µM | [4] 2.65 µM | [5] 11.3 µM | [6] 24.2 µM | [7] 11 µM | [8] 18 µM
